In PubChem BioAssay AID1159580 (chemical genetic matrix, 2015):
Where “and” joins values, the source holds several entries; their conditions need not be identical. Identical values can stand only once. Hit rate of the full screen: of about 5,500 compounds, about 2,000 (36%) were called active. Roughly 18% stayed inconclusive and do not appear here. Rule as the data show it: active = normalized growth mostly below about 0.91 (no sharp cut-off); inconclusive = no clear call, values can overlap the other calls; inactive = mostly above about 0.92. This is one part of the list.

Test: chemical genetic growth profiling, strain panel (AID 1159580);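 also: tested at 20 µM; growth read once vehicle control cultures reached saturation at 30 °C; 1 = growth at the plate median or of vehicle wells; lower values mean less growth of the strain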
Conditions: S. cerevisiae deletion strains, growth OD

Measured: normalized growth

COc1ccc2c(c1)[C@]13CCCC[C@H]1[C@H](C2)N(C)CC3
inactive: locus YAL021C, strain ccr4, stronger effect = lower value 0.94 | locus YAL026C, strain drs2, stronger effect = lower value 1 | locus YAL030W, strain snc1, stronger effect = lower value 0.971 | locus YBL061C, strain skt5, stronger effect = lower value 0.981 | locus YBR009C, strain hhf1, stronger effect = lower value 0.988 | locus YBR021W, strain FUR4, stronger effect = lower value 1.01 | locus YBR023C, strain chs3, stronger effect = lower value 0.99 | locus YBR171W, strain sec66, stronger effect = lower value 0.933 | locus YBR229C, strain ROT2, stronger effect = lower value 1.01 | locus YBR231C, strain swc5, stronger effect = lower value 0.937 | locus YBR279W, strain paf1, stronger effect = lower value 0.998 | locus YCL011C, strain gbp2, stronger effect = lower value 0.991 | locus YCL016C, strain dcc1, stronger effect = lower value 1.03 | locus YCL029C, strain bik1, stronger effect = lower value 0.988 | locus YCL061C, strain MRC1, stronger effect = lower value 0.968 | locus YCL069W, strain vba3, stronger effect = lower value 0.995 | locus YCR088W, strain abp1, stronger effect = lower value 0.952 | locus YDL005C, strain med2, stronger effect = lower value 0.97 | locus YDL035C, strain GPR1, stronger effect = lower value 1.04 | locus YDL040C, strain nat1, stronger effect = lower value 0.962 | locus YDL074C, strain BRE1, stronger effect = lower value 0.993 | locus YDL101C, strain DUN1, stronger effect = lower value 1 | locus YDL134C, strain PPH21, stronger effect = lower value 1.03 | locus YDL185W, strain tfp1, stronger effect = lower value 0.989 | locus YDL192W, strain arf1, stronger effect = lower value 0.995 | locus YDR001C, strain nth1, stronger effect = lower value 0.951 | locus YDR069C, strain doa4, stronger effect = lower value 0.943 | locus YDR101C, strain arx1, stronger effect = lower value 0.999 | locus YDR137W, strain rgp1, stronger effect = lower value 0.999 | locus YDR150W, strain NUM1, stronger effect = lower value 1.01 | locus YDR159W, strain sac3, stronger effect = lower value 0.955 | locus YDR162C, strain NBP2, stronger effect = lower value 1.01 | locus YDR195W, strain ref2 0.926 | locus YDR297W, strain sur2, stronger effect = lower value 0.98 | locus YDR318W, strain mcm21, stronger effect = lower value 0.988 | locus YDR334W, strain swr1, stronger effect = lower value 0.909 | locus YDR335W, strain msn5, stronger effect = lower value 0.949 | locus YDR388W, stronger effect = lower value 0.993 | locus YDR392W, strain spt3, stronger effect = lower value 1.03 | locus YDR502C, strain sam2, stronger effect = lower value 0.992 | locus YEL003W, strain gim4, stronger effect = lower value 0.966 | locus YEL037C, strain rad23, stronger effect = lower value 0.975 | locus YEL061C, strain CIN8 (second series), stronger effect = lower value 0.96 | locus YEL061C, strain CIN8, stronger effect = lower value 1.01 | locus YER015W, strain faa2, stronger effect = lower value 0.961 | locus YER016W, strain bim1, stronger effect = lower value 1 | locus YER110C, stronger effect = lower value 0.996 | locus YER111C, strain swi4, stronger effect = lower value 0.978 | locus YER155C, strain BEM2 (second series), stronger effect = lower value 0.886 | locus YER155C, strain BEM2, stronger effect = lower value 1 | locus YER167W, strain BCK2, stronger effect = lower value 1.01 | locus YFR010W, strain ubp6, stronger effect = lower value 0.95 | locus YGL078C, strain dbp3, stronger effect = lower value 0.993 | locus YGL086W, strain mad1, stronger effect = lower value 0.993 | locus YGL167C, strain pmr1, stronger effect = lower value 0.946 | locus YGL173C, strain kem1, stronger effect = lower value 1 | locus YGL227W, strain vid30, stronger effect = lower value 0.965 | locus YGL240W, strain doc1, stronger effect = lower value 0.948 | locus YGL248W, strain PDE1, stronger effect = lower value 0.995 | locus YGL253W, strain hxk2, stronger effect = lower value 0.998 | locus YGR078C, strain PAC10, stronger effect = lower value 0.996 | locus YGR135W, strain pre9, stronger effect = lower value 0.964 | locus YGR229C, strain SMI1, stronger effect = lower value 1.02 | locus YGR252W, strain gcn5, stronger effect = lower value 0.973 | locus YHR013C, strain ard1, stronger effect = lower value 0.991 | locus YHR027C, strain rpn1, stronger effect = lower value 0.985 | locus YHR030C, strain SLT2, stronger effect = lower value 1.01 and 1.03 | locus YHR079C, strain IRE1 (second series), stronger effect = lower value 0.984 | locus YHR079C, strain IRE1, stronger effect = lower value 1.03 | locus YHR094C, strain hxt1, stronger effect = lower value 0.987 | locus YHR129C, strain ARP1, stronger effect = lower value 1.01 | locus YHR142W, strain chs7, stronger effect = lower value 0.987 | locus YHR200W, strain rpn10, stronger effect = lower value 0.996 | locus YIL066C, strain RNR3, stronger effect = lower value 1.01 | locus YIL073C, strain SPO22, stronger effect = lower value 0.976 | locus YIL125W, strain kgd1, stronger effect = lower value 0.987 | locus YIR030C, strain dcg1, stronger effect = lower value 0.999 | locus YJL092W, strain hpr5, stronger effect = lower value 0.962 | locus YJL095W, strain BCK1 (second series), stronger effect = lower value 0.978 | locus YJL095W, strain BCK1, stronger effect = lower value 0.966 and 1.04 | locus YJL115W, strain asf1, stronger effect = lower value 0.95 | locus YJL129C, strain trk1, stronger effect = lower value 0.932 | locus YJL134W, strain LCB3, stronger effect = lower value 0.999 | locus YJL154C, strain vps35, stronger effect = lower value 0.954 | locus YJL164C, strain tpk1, stronger effect = lower value 1.02 | locus YJL166W, strain qcr8, stronger effect = lower value 0.929 | locus YJL168C, strain set2, stronger effect = lower value 0.99 | locus YJL187C, strain SWE1 (second series), stronger effect = lower value 0.994 | locus YJR043C, strain POL32, stronger effect = lower value 1.04 | locus YJR066W, strain TOR1, stronger effect = lower value 0.984 | locus YJR075W, strain HOC1, stronger effect = lower value 0.983 | locus YKL009W, strain mrt4, stronger effect = lower value 0.99 | locus YKL068W, stronger effect = lower value 0.993 | locus YKL085W, strain MDH1 (second series), stronger effect = lower value 0.984 | locus YKL085W, strain MDH1, stronger effect = lower value 0.984 | locus YKL160W, strain elf1, stronger effect = lower value 0.97 | locus YKR001C, strain vps1, stronger effect = lower value 0.997 | locus YKR026C, strain gcn3, stronger effect = lower value 0.966 | locus YKR091W, strain srl3, stronger effect = lower value 0.966 | locus YLL001W, strain dnm1, stronger effect = lower value 0.926 | locus YLL026W, stronger effect = lower value 0.986 | locus YLL041C, strain sdh2, stronger effect = lower value 0.97 | locus YLR027C, strain aat2, stronger effect = lower value 0.966 | locus YLR039C, strain RIC1, stronger effect = lower value 1.1 | locus YLR058C, strain SHM2, stronger effect = lower value 0.996 | locus YLR102C, strain apc9, stronger effect = lower value 0.976 | locus YLR113W, strain HOG1, stronger effect = lower value 1.05 | locus YLR221C, strain rsa3, stronger effect = lower value 1.01 | locus YLR258W, strain gsy2, stronger effect = lower value 0.997 | locus YLR262C, strain YPT6 (second series), stronger effect = lower value 0.954 | locus YLR262C, strain YPT6, stronger effect = lower value 1.08 | locus YLR268W, strain sec22, stronger effect = lower value 0.988 | locus YLR320W, strain mms22, stronger effect = lower value 1 | locus YLR330W, strain CHS5, stronger effect = lower value 1.01 | locus YLR342W, strain FKS1 (second series), stronger effect = lower value 0.997 | locus YLR342W, strain FKS1, stronger effect = lower value 0.946 | locus YLR357W, strain rsc2, stronger effect = lower value 0.958 | locus YLR370C, strain arc18, stronger effect = lower value 0.989 | locus YLR371W, strain rom2, stronger effect = lower value 0.993 | locus YLR384C, strain iki3, stronger effect = lower value 0.956 | locus YLR418C, strain cdc73, stronger effect = lower value 0.957 | locus YML016C, strain PPZ1, stronger effect = lower value 1.01 | locus YML032C, strain rad52, stronger effect = lower value 0.997 | locus YML120C, strain ndi1, stronger effect = lower value 0.973 | locus YML124C, strain tub3, stronger effect = lower value 0.997 | locus YMR058W, strain fet3, stronger effect = lower value 0.974 | locus YMR078C, strain ctf18, stronger effect = lower value 0.982 | locus YMR125W, strain sto1, stronger effect = lower value 0.917 | locus YMR129W, stronger effect = lower value 0.985 | locus YMR205C, strain PFK2, stronger effect = lower value 0.953 | locus YMR223W, strain ubp8, stronger effect = lower value 0.965 | locus YMR231W, strain pep5, stronger effect = lower value 0.965 | locus YMR307W, strain GAS1, stronger effect = lower value 1.09 | locus YNL067W, strain RPL9B, stronger effect = lower value 0.99 | locus YNL071W, strain lat1, stronger effect = lower value 0.982 | locus YNL153C, strain GIM3, stronger effect = lower value 0.981 | locus YNL183C, strain NPR1, stronger effect = lower value 0.997 | locus YNL209W, strain ssb2, stronger effect = lower value 0.99 | locus YNL233W, strain BNI4, stronger effect = lower value 0.982 | locus YNL248C, strain rpa49, stronger effect = lower value 0.987 | locus YNL250W, strain rad50, stronger effect = lower value 1.01 | locus YNL271C, strain bni1, stronger effect = lower value 0.994 | locus YNL298W, strain CLA4, stronger effect = lower value 0.991 | locus YNL307C, strain MCK1, stronger effect = lower value 0.979 | locus YNL322C, strain KRE1 (second series), stronger effect = lower value 0.93 | locus YNR049C, strain mso1, stronger effect = lower value 0.976 | locus YNR052C, strain pop2, stronger effect = lower value 0.992 | locus YOL012C, strain htz1 0.734 | locus YOL147C, strain pex11, stronger effect = lower value 0.989 | locus YOR001W, strain rrp6, stronger effect = lower value 0.953 | locus YOR061W, strain CKA2, stronger effect = lower value 1.02 | locus YOR069W, strain VPS5, stronger effect = lower value 1.01 | locus YOR070C, strain gyp1, stronger effect = lower value 0.987 | locus YOR080W, strain dia2, stronger effect = lower value 0.945 | locus YOR083W, strain WHI5, stronger effect = lower value 0.947 | locus YOR106W, strain vam3, stronger effect = lower value 0.939 | locus YOR136W, strain idh2, stronger effect = lower value 0.99 | locus YOR144C, strain elg1, stronger effect = lower value 0.99 | locus YOR184W, strain ser1, stronger effect = lower value 0.99 | locus YOR231W, strain MKK1, stronger effect = lower value 1.04 | locus YOR265W, strain rbl2, stronger effect = lower value 0.967 | locus YOR270C, strain vph1, stronger effect = lower value 0.966 | locus YOR290C, strain snf2, stronger effect = lower value 1.01 | locus YOR316C, strain cot1, stronger effect = lower value 0.991 | locus YPL051W, strain arl3, stronger effect = lower value 0.985 | locus YPL078C, strain atp4, stronger effect = lower value 0.933 | locus YPL106C, strain sse1, stronger effect = lower value 0.944 | locus YPL240C, strain hsp82, stronger effect = lower value 0.967 | locus YPL256C, strain CLN2, stronger effect = lower value 1.03 | locus YPR119W, strain clb2, stronger effect = lower value 0.981 | locus YPR141C, strain kar3, stronger effect = lower value 0.98 | locus YPR163C, strain tif3, stronger effect = lower value 1 | locus YPR167C, strain met16, stronger effect = lower value 0.987 | strain wtn01, stronger effect = lower value 0.986
